Reference: PubChem BioAssay (NCATS)
Values joined by “and” are separate entries in the source; they are usually repeats but may differ in a detail not shown here. Equal values may be shown once. Inconclusive results are not listed. Active and inactive are the calls of the source. Calls follow the shape of the dose curve; as a rule, active = well fitted curve in the direction sought with a large enough effect; inconclusive = small, poorly fitted or top-dose-only effect, or another doubt; inactive = no such curve, though single readings can be large; an effect the other way counts as inactive or inconclusive.

Tests used:
[1] = qHTS of pediatric cancer cell lines to identify multiple opportunities for drug repurposing: Primary screen for SK-N-MC cells (AID 1347093); also: potency is read from the fitted curve at half-maximal effect
Outline: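 Metabolically active cells were quantified by ATP-dependent luminescence (CellTiter-Glo, 15 min at room temperature) following 48 h treatment. Cells had been plated at 500-1,000 per well and settled for 5 h beforehand.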

[2] = qHTS of pediatric cancer cell lines to identify multiple opportunities for drug repurposing: Primary screen for BT-37 cells (AID 1347094); also: potency is read from the fitted curve at half-maximal effect
Outline: (§1)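 Quantitative HTS format: each compound titrated (MIPE 11 points from 0.78 nM, NPC 8 points from 0.59 nM) onto cells plated 5 hours earlier. After 48 h at 37 degrees C, CellTiter-Glo luminescence was recorded.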

[3] = qHTS of pediatric cancer cell lines to identify multiple opportunities for drug repurposing: Primary screen for NB-EBc1 cells (AID 1347095); also: potency is read from the fitted curve at half-maximal effect
Outline: as §1

[4] = qHTS of pediatric cancer cell lines to identify multiple opportunities for drug repurposing: Primary screen for U-2 OS cells (AID 1347096); also: nearly all actives have a fitted effect of over 50% in size
Outline: (§2)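 Viability after 48 h compound treatment at 37C, 500-1,000 cells/well, read as ATP luminescence with CellTiter-Glo. Primary screens used 11-point (MIPE, 0.78 nM-46 µM) or 8-point (NPC, 0.59 nM-46 µM) final concentrations; follow-up screens used 11-point dilutions.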

[5] = qHTS of pediatric cancer cell lines to identify multiple opportunities for drug repurposing: Primary screen for Saos-2 cells (AID 1347097); also: nearly all actives have a fitted effect of over 40% in size; also: potency is read from the fitted curve at half-maximal effect
Outline: as §1

[6] = qHTS of pediatric cancer cell lines to identify multiple opportunities for drug repurposing: Primary screen for NB1643 cells (AID 1347099); also: nearly all actives have a fitted effect of over 50% in size; also: potency is read from the fitted curve at half-maximal effect
Outline: as §1

[7] = qHTS of pediatric cancer cell lines to identify multiple opportunities for drug repurposing: Primary screen for LAN-5 cells (AID 1347100); also: potency is read from the fitted curve at half-maximal effect
Outline: as §2

[8] = qHTS of pediatric cancer cell lines to identify multiple opportunities for drug repurposing: Primary screen for Rh18 cells (AID 1347102); also: nearly all actives have a fitted effect of over 65% in size; also: potency is read from the fitted curve at half-maximal effect
Outline: as §2

[9] = qHTS of pediatric cancer cell lines to identify multiple opportunities for drug repurposing: Primary screen for OHS-50 cells (AID 1347103); also: nearly all actives have a fitted effect of over 40% in size; also: potency is read from the fitted curve at half-maximal effect
Outline: (§3)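 Cells (500-1,000/well) rested 5 h, then received compounds for 48 h; metabolically active cells were measured by CellTiter-Glo luminescence. Final concentrations spanned up to 46 µM (MIPE, 11-point) or 0.59 nM-46 µM (NPC, 8-point) in primary screens, 11-point in follow-ups.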

[10] = qHTS of pediatric cancer cell lines to identify multiple opportunities for drug repurposing: Primary screen for control Hh wild type fibroblast cells (AID 1347106);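 also: series mostly up to about 46 µM; a drop in luminescence marks cytotoxicity and a rise apparent proliferation; nearly all actives have a fitted effect of over 55% in size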
Outline: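 Cells (500-1,000/well) in growth media were settled 5 h at 37 degrees C, then given compounds for 48 h. Viability was read as CellTiter-Glo luminescence. Primary runs used MIPE at 11 points (0.78 nM-46 µM) and NPC at 8 points (0.59 nM-46 µM); follow-ups used 11 points.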

[11] = qHTS of pediatric cancer cell lines to identify multiple opportunities for drug repurposing: Primary screen for Rh30 cells (AID 1347107); also: nearly all actives have a fitted effect of over 75% in size; also: potency is read from the fitted curve at half-maximal effect
Outline: as §2

[12] = qHTS of pediatric cancer cell lines to identify multiple opportunities for drug repurposing: Primary screen for RD cells (AID 1347104); also: nearly all actives have a fitted effect of over 55% in size; also: potency is read from the fitted curve at half-maximal effect
Outline: as §1

[13] = qHTS of pediatric cancer cell lines to identify multiple opportunities for drug repurposing: Primary screen for MG 63 (6-TG R) cells (AID 1347105); also: nearly all actives have a fitted effect of over 50% in size; also: potency is read from the fitted curve at half-maximal effect
Outline: as §1

[14] = qHTS of pediatric cancer cell lines to identify multiple opportunities for drug repurposing: Primary screen for SK-N-SH cells (AID 1347098); also: nearly all actives have a fitted effect of over 65% in size; also: potency is read from the fitted curve at half-maximal effect
Outline: as §3

[15] = qHTS of pediatric cancer cell lines to identify multiple opportunities for drug repurposing: Primary screen for BT-12 cells (AID 1347101); also: nearly all actives have a fitted effect of over 25% in size; also: potency is read from the fitted curve at half-maximal effect
Outline: as §3

[16] = qHTS of pediatric cancer cell lines to identify multiple opportunities for drug repurposing: Primary screen for Rh41 cells (AID 1347108); also: nearly all actives have a fitted effect of over 70% in size; also: potency is read from the fitted curve at half-maximal effect
Outline: as §1

[17] = qHTS of pediatric cancer cell lines to identify multiple opportunities for drug repurposing: Confirmatory screen for NB1643 cells (AID 1347109); also: potency is read from the fitted curve at half-maximal effect; nearly all actives have a fitted effect of over 45% in size
Outline: as §2

[18] = qHTS of pediatric cancer cell lines to identify multiple opportunities for drug repurposing: Confirmatory screen for A673 cells (AID 1347110);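 also: cells exposed to compound for 48 h before the viability read; nearly all actives have a fitted effect of over 65% in size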; also: potency is read from the fitted curve at half-maximal effect
Outline: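 Cells plated at 500-1,000/well were treated five hours later with multi-point dilutions up to 46 µM final. After two days, CellTiter-Glo was added and luminescence read.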

[19] = qHTS of pediatric cancer cell lines to identify multiple opportunities for drug repurposing: Confirmatory screen for LAN-5 cells (AID 1347113); also: nearly all actives have a fitted effect of over 65% in size; also: potency is read from the fitted curve at half-maximal effect
Outline: as §2

[20] = qHTS of pediatric cancer cell lines to identify multiple opportunities for drug repurposing: Confirmatory screen for BT-12 cells (AID 1347112); also: nearly all actives have a fitted effect of over 55% in size
Outline: as §2

Measured: Potency

CC(C)(Sc1ccc(CCN(CCCCC2CCCCC2)C(=O)NC2CCCCC2)cc1)C(=O)O
inactive: [4] | [8] | [9] | [10] | [11]
active: [1] 23.5 µM | [2] 21700 nM | [3] 20900 nM | [5] 23500 nM | [6] 14800 nM | [7] 20900 nM

CNC(=O)c1ccc(N2C(=S)N(c3ccc(C#N)c(C(F)(F)F)c3)C(=O)C2(C)C)cc1F
inactive: [1] | [2] | [3] | [4] | [5] | [6] | [7] | [8] | [12] | [13] | [10] | [11]

COc1ccc(C2=N[C@H](c3ccc(Cl)cc3)[C@H](c3ccc(Cl)cc3)N2C(=O)N2CCNC(=O)C2)c(OC(C)C)c1
active: [1] 2.64 µM | [2] 7690 nM | [3] 743 nM | [5] 23500 nM | [14] 3830 nM | [6] 2640 nM | [7] 2350 nM | [15] 24300 nM | [8] 5260 nM | [16] 18700 nM
inactive: [10]

Cc1cc(SCc2sc(-c3ccc(C(F)(F)F)cc3)nc2C)ccc1OCC(=O)O
inactive: [2] | [3] | [4] | [5] | [7] | [8] | [12] | [13] | [10] | [11]
active: [1] 18.7 µM

Cc1cnc(Nc2ccc(OCCN3CCCC3)cc2)nc1Nc1cccc(S(=O)(=O)NC(C)(C)C)c1
active: [1] 18.7 µM | [6] 23500 nM
inactive: [2] | [3] | [4] | [5] | [7] | [8] | [12] | [10] | [11] | [16]

COc1cc2nccc(Oc3ccc(NC(=O)NC4CC4)c(Cl)c3)c2cc1C(N)=O
inactive: [4] | [11]
active: [1] 0.935 µM | [2] 1370 nM | [3] 93.5 nM | [14] 1520 nM | [6] 2960 nM | [7] 372 nM | [15] 6850 nM | [8] 5260 nM | [12] 14800 nM | [16] 5900 nM

CCOc1cc(C=C2C(=O)N(c3ccccc3)N=C2C)cc(Cl)c1OCC(=O)OC
active: [1] 11.8 µM | [3] 20900 nM | [7] 18700 nM
inactive: [2] | [4] | [5] | [15] | [12] | [10] | [11]

O=C1[C@H](Cc2ccc(O)cc2)N2C(=O)CCN(C(=O)NCc3ccccc3)[C@H]2CN1Cc1cccc2ccccc12
active: [1] 1.18 µM | [2] 4850 nM | [3] 14800 nM | [6] 2960 nM | [7] 10500 nM | [9] 4850 nM | [12] 10500 nM | [13] 3720 nM
inactive: [4]

Oc1cccc(-c2nc(N3CCOCC3)c3oc4ncccc4c3n2)c1
active: [1] 0.0481 µM | [2] 444 nM | [3] 191 nM | [5] 340 nM | [14] 879 nM | [6] 215 nM | [7] 960 nM | [8] 303 nM | [9] 444 nM | [12] 241 nM | [13] 85.5 nM | [11] 13600 nM | [16] 382 nM | [17] 2400 nM | [18] 1850 nM | [19] 537 nM

NC(=O)C1CCCc2c1[nH]c1ccc(Cl)cc21 (centres undefined)
inactive: [2] | [3] | [4] | [7] | [15] | [8] | [13] | [10]
active: [1] 26.4 µM

Cc1c(CN2CCN(C(=O)C(C)C)CC2)sc2c(N3CCOCC3)nc(-c3cnc(N)nc3)nc12
active: [1] 0.0235 µM | [2] 485 nM | [3] 118 nM | [5] 332 nM | [14] 961 nM | [6] 6620 nM | [7] 662 nM | [15] 685 nM | [8] 264 nM | [9] 34.3 nM | [12] 935 nM | [13] 118 nM | [11] 1870 nM | [16] 235 nM | [18] 1470 nM | [19] 737 nM

CC(C)OC(=O)C1=CN(C(=O)c2ccc(F)c(F)c2)CC(C)(C)c2c1[nH]c1ccccc21
inactive: [2] | [3] | [4] | [14] | [7] | [15] | [8] | [9] | [12] | [13] | [10] | [11]
active: [1] 26.4 µM

O=C(Nc1nc2ccccc2n1CCN1CCOCC1)c1cccc([N+](=O)[O-])c1
inactive: [4] | [10]
active: [1] 3.32 µM | [2] 7690 nM | [3] 7430 nM | [14] 24100 nM | [6] 7430 nM | [7] 3720 nM | [15] 21700 nM | [9] 9680 nM

CS(=O)(=O)Oc1ccc2c(NC(N)=O)c(C(=O)c3ccc(Cl)cc3Cl)oc2c1
inactive: [11]
active: [1] 1.48 µM | [2] 3430 nM | [3] 4180 nM | [14] 15200 nM | [6] 3720 nM | [7] 2090 nM | [8] 2350 nM | [9] 1530 nM | [12] 13200 nM | [13] 18700 nM

CCn1cc(C(=O)O)c(=O)c2cc(F)c(N3CCNC(C)C3)c(F)c21 (centres undefined)
inactive: [1] | [2] | [3] | [4] | [5] | [7] | [15] | [8] | [9] | [12] | [13] | [10] | [11]

COc1ccc(-c2oc3cc(OC)ccc3c2C(=O)c2ccc(C#N)cc2)cc1
active: [1] 4.18 µM | [2] 685 nM | [3] 7430 nM | [14] 24100 nM | [7] 833 nM | [15] 1090 nM | [9] 968 nM
inactive: [4] | [8] | [10] | [11] | [18] | [20] | [19]

CC(C=CC1=C(C)CCCC1(C)C)=CC=CC(C)=CC(=O)O
active: [1] 8.33 µM and 1.48 µM | [9] 344 nM | [13] 9350 nM
inactive: [2] | [3] | [4] | [14] | [7] | [15] | [8] | [11] | [18] | [20] | [19]
